The text below walks through data of PMC7862700, “An all-to-all approach to the identification of sequence-specific readers for epigenetic DNA modifications on cytosine”.

Assay in all cases: DAPPL (digital affinity profiling via proximity ligation, sequencing); 10 mM Tris-HCl pH 7.5, 50 mM NaCl, 1 mM DTT, 4% glycerol, room temperature, 30 min; GST-TFs on glutathione beads, 16-mer random dsDNA library, 0.1% formaldehyde crosslink after washing; high values mean tight binding
Common to all, as to conditions: protein: recombinant; tags: N-terminal GST; dsDNA, one strand shown

One assay addresses T1, ELK1 (Homo sapiens, UniProt P19419 1-428).
T1 sequence: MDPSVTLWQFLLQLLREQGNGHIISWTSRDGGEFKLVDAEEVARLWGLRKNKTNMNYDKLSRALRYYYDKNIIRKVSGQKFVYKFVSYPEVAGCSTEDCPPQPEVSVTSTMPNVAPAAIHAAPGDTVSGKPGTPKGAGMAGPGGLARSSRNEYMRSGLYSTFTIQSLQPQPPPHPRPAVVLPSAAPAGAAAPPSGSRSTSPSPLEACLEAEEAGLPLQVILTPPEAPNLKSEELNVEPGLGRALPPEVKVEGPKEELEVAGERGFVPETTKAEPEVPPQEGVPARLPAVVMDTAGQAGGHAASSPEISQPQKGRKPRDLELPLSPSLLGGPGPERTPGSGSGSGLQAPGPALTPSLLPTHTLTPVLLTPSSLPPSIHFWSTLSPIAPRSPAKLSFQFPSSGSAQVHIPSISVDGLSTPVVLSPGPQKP
The procedure, abridged:
(§1)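 A tag-only sample was pooled with DNA-barcoded human transcription factors that had been expressed in yeast as GST fusions and captured on glutathione beads. The pools were incubated for 30 min at room temperature with 200 nmole of a random double-stranded 16-mer DNA library in Tris/NaCl/DTT/glycerol buffer, then washed, crosslinked with 0.1% formaldehyde, proximity-ligated (BsaI/T4 ligase, 1 h, 37 °C), PCR-amplified and sequenced on an Illumina NextSeq500. Binding signal is each hexamer's read frequency for a factor divided by its frequency for the tag-only sample.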

In another assay the target is T2, GABPA (Homo sapiens, UniProt Q06546 1-454).
T2 sequence: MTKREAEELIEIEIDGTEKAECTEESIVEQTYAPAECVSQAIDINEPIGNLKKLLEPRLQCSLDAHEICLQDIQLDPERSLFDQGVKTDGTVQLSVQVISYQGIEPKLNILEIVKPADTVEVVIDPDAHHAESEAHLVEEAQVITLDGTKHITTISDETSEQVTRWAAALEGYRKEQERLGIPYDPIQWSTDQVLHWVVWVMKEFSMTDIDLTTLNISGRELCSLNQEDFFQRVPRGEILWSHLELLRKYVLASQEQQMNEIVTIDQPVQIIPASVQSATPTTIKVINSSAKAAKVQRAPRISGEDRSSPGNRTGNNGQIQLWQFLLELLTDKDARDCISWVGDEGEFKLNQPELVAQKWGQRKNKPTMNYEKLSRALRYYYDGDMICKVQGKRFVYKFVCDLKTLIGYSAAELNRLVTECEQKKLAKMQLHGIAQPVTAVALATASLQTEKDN
The procedure, abridged:
as §1

In another assay the target is T3, ERG (Homo sapiens, UniProt P11308 1-479).
T3 sequence: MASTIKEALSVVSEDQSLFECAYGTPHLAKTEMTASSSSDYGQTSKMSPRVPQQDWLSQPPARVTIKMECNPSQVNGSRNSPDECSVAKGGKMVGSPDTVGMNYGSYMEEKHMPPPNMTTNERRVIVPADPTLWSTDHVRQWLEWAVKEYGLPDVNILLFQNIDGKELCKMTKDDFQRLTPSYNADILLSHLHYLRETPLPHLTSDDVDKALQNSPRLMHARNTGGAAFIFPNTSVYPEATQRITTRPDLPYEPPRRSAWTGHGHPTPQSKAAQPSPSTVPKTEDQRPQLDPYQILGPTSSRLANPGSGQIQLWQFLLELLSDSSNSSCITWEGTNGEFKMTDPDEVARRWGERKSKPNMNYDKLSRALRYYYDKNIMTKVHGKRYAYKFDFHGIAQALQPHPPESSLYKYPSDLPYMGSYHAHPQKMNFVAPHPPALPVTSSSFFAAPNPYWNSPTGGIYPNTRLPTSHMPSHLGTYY
The procedure, abridged: as §1

The target in the next assay is ELF1 (Homo sapiens, UniProt P32519 1-619). A digest of the protocol: as §1
The next assay has as its target T4, EHF (Homo sapiens, UniProt Q9NZC4 1-300).
T4 sequence: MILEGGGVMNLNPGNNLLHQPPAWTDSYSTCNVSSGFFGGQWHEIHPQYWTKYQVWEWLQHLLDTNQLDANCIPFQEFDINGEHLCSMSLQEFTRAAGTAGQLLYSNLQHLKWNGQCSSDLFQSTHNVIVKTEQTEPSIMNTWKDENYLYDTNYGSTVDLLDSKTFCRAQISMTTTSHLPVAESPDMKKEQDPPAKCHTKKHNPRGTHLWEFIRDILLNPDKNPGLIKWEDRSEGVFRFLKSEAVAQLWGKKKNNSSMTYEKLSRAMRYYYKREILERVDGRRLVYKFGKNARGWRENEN
A digest of the protocol: as §1

Another assay addresses T5, ELK3 (Homo sapiens, UniProt P41970 1-407).
T5 sequence: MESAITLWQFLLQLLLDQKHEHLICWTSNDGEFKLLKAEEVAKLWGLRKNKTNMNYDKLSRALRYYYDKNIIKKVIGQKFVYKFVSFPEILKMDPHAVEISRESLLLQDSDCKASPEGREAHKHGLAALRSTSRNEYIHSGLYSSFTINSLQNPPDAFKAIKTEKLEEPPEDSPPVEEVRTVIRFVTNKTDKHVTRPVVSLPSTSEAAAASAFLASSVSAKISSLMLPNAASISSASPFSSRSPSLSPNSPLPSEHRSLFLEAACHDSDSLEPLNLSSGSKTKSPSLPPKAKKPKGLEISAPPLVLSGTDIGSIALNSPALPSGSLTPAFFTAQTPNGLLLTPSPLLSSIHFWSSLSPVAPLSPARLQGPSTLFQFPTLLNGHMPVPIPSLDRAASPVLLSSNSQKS
The procedure, abridged:
as §1

For a further assay, the target named is ETV5 (Homo sapiens, UniProt P41161 1-510). A digest of the protocol: as §1
In the next assay the target is T6, SPIC (Homo sapiens, UniProt Q8N5J4 1-248).
T6 sequence: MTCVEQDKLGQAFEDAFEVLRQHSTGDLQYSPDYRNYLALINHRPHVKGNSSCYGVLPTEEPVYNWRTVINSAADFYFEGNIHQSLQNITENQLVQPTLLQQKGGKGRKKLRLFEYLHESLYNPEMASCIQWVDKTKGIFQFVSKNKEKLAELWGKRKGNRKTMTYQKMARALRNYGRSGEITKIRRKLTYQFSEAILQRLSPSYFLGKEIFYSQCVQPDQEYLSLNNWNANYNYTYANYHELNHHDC
The procedure, abridged:
as §1

The next assay addresses ELF4 (Homo sapiens, UniProt Q99607 1-663). The procedure, abridged: as §1
The target in another assay is T7, ELK4 (Homo sapiens, UniProt P28324-2 1-405).
T7 sequence: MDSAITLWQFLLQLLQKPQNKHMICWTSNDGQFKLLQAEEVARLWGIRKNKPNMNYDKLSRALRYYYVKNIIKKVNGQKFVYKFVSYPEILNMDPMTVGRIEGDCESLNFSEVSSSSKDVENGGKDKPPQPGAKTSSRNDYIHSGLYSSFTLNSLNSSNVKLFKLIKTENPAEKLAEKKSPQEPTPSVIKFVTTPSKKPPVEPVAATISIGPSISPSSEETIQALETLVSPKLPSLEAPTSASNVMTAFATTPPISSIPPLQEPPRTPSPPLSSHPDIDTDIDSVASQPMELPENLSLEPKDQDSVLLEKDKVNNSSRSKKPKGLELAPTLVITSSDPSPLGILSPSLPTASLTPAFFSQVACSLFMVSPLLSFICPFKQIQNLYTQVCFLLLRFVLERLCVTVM
The procedure, abridged:
as §1

A further assay addresses ETV1 (Homo sapiens, UniProt P50549 1-477). The procedure, abridged: as §1
In a further assay the target is T8, ERF (Homo sapiens, UniProt P50548 1-548).
T8 sequence: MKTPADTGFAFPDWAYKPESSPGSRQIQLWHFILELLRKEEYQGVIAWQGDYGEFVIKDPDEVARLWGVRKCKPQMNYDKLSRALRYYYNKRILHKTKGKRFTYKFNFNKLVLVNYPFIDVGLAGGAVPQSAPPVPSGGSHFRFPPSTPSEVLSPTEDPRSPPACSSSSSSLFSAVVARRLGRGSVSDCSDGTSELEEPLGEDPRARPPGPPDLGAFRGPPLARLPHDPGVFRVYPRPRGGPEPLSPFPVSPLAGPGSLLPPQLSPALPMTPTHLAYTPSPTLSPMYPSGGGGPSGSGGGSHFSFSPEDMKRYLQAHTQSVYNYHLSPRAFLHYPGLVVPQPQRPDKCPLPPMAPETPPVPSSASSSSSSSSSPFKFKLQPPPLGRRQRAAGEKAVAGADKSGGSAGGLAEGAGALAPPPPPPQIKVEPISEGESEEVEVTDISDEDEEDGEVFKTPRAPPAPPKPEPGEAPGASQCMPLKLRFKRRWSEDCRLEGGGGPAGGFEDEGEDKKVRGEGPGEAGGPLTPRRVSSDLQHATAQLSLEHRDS
A digest of the protocol: as §1

Another assay deals with T9, ETV3L (Homo sapiens, UniProt Q6ZN32 1-361).
T9 sequence: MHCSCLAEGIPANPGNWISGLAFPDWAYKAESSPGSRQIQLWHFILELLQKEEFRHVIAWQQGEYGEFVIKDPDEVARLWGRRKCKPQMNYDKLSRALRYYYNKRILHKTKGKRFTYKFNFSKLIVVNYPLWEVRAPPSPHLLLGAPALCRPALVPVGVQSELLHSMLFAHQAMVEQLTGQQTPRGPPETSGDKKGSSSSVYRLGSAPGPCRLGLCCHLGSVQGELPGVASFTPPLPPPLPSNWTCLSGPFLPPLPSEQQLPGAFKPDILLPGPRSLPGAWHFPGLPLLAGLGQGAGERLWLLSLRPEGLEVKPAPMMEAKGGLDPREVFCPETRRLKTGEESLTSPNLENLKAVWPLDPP
A digest of the protocol:
as §1

The target in a further assay is T10, ETS2 (Homo sapiens, UniProt P15036 1-469).
T10 sequence: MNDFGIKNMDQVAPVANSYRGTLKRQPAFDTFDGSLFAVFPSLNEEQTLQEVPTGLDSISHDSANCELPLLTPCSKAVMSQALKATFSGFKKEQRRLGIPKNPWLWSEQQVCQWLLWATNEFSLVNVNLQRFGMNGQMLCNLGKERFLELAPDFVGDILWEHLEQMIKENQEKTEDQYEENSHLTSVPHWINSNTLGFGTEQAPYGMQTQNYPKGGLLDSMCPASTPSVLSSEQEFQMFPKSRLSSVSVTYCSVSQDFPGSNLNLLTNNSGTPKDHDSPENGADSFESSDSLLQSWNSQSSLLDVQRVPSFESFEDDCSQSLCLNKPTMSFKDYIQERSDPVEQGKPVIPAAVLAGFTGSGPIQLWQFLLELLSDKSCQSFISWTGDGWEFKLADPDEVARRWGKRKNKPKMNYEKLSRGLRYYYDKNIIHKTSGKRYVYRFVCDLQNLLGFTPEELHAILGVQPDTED
The procedure, abridged:
as §1

For another assay, the target named is T11, SPDEF (Homo sapiens, UniProt O95238 1-335).
T11 sequence: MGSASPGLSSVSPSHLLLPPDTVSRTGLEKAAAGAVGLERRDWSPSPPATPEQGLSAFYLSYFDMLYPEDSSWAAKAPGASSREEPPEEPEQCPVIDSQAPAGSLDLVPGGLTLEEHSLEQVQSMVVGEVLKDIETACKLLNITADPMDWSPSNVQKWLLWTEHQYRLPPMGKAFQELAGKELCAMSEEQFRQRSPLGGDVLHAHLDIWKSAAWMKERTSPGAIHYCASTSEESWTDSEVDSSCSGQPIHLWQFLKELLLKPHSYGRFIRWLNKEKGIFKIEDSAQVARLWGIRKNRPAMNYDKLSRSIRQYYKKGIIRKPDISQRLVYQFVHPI
A digest of the protocol: as §1

In another assay the target is T12, ETV7 (Homo sapiens, UniProt Q9Y603 1-341).
T12 sequence: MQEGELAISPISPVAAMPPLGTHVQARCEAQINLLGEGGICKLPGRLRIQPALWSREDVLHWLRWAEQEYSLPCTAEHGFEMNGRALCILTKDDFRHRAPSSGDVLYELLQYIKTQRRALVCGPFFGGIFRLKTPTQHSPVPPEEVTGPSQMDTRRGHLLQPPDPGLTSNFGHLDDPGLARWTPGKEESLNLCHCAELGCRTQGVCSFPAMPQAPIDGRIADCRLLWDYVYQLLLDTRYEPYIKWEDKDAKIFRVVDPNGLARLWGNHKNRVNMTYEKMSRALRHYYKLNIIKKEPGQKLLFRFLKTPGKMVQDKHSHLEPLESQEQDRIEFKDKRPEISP
The procedure, abridged: as §1

A further assay concerns the target T13, ETV3 (Homo sapiens, UniProt P41162-2 1-143).
T13 sequence: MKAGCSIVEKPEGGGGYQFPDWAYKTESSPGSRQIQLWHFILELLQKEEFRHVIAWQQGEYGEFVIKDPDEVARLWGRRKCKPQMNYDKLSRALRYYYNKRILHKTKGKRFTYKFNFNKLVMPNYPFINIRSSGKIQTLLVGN
The procedure, abridged: as §1

A further assay has as its target ETV6 (Homo sapiens, UniProt P41212 1-452). The procedure, abridged: as §1

Chain of ETV5 (P41161 whole entry): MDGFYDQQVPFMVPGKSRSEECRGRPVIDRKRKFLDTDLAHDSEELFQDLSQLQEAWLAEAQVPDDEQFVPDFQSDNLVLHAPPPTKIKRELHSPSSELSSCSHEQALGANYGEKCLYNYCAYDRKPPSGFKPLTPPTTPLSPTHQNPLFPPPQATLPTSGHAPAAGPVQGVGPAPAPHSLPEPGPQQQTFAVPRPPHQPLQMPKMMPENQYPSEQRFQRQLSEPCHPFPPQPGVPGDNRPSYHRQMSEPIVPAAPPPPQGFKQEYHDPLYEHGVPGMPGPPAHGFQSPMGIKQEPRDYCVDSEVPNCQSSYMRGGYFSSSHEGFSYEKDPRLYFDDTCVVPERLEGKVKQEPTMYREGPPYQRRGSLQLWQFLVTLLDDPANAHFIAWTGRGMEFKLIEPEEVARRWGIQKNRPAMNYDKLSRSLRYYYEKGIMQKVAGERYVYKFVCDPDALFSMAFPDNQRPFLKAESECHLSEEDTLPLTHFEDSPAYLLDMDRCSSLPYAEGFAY
Chain of ELF4 (Q99607 whole entry): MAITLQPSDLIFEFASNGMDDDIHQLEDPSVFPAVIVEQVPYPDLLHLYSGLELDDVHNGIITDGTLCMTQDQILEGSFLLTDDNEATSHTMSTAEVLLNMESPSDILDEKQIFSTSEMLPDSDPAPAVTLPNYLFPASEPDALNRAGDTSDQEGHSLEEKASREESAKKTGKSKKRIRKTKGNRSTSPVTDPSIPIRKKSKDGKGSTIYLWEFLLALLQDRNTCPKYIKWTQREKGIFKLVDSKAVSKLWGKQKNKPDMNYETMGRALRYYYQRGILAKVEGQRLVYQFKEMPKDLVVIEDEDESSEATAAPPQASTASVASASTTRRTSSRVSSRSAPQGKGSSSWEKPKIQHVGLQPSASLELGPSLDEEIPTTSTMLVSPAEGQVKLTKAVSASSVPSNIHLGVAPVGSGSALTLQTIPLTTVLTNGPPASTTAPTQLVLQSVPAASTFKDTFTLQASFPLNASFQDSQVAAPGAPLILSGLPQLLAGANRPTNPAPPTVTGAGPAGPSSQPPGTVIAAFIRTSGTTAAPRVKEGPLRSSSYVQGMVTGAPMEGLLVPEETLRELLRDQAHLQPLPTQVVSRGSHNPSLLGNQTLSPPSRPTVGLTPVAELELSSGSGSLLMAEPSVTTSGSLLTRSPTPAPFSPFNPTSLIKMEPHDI
Chain of ETV1 (P50549 whole entry): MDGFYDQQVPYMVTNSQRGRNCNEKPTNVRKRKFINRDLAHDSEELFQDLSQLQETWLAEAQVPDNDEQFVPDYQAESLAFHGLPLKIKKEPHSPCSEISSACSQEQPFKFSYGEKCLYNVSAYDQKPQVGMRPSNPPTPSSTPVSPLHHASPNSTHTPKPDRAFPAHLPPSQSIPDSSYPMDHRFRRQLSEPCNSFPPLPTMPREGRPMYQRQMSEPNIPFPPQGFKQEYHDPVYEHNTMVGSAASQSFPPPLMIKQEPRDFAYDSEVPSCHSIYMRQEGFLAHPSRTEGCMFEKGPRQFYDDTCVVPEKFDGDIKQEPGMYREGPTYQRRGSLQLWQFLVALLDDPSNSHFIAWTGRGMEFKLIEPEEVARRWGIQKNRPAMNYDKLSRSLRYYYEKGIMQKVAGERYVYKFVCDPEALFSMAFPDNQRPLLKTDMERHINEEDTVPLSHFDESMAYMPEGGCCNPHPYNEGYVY
Chain of ELF1 (P32519 whole entry): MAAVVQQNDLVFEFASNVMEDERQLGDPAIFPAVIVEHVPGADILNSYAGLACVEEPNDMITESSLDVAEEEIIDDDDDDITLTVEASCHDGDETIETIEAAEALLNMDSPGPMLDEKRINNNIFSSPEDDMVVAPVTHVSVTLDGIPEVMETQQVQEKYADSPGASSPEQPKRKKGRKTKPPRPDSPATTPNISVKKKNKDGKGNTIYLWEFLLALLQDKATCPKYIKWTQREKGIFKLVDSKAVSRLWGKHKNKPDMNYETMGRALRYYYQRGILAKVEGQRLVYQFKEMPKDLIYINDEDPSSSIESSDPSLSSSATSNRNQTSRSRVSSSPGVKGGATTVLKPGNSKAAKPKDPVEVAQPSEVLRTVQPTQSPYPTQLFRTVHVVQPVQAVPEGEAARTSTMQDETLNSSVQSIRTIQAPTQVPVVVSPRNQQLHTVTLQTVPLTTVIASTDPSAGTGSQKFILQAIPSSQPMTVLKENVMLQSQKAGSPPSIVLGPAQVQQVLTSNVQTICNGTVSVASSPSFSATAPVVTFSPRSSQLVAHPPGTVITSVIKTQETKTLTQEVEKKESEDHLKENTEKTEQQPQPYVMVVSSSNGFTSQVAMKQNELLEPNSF
Chain of ETV6 (P41212 whole entry): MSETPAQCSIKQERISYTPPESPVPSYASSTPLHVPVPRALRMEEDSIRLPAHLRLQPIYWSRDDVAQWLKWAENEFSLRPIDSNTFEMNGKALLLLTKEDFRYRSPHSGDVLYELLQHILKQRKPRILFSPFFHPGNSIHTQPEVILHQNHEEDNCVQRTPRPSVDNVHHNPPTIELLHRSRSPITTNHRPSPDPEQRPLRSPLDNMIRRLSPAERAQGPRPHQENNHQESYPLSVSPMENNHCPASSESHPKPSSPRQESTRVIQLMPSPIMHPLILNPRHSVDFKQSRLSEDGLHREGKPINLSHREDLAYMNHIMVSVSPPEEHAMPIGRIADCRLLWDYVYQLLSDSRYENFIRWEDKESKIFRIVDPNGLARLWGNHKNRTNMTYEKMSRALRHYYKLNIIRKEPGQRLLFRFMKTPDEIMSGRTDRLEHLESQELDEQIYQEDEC

As for AGCACA, the binding signal was 1.01 fold enrichment (6-mer frequency, TF over GST control) with ELK1; 1.08 fold enrichment (6-mer frequency, TF over GST control) in the assay with GABPA; 1.03 fold enrichment (6-mer frequency, TF over GST control) in the assay with ERG; 1.06 fold enrichment (6-mer frequency, TF over GST control) in the assay with ELF1; 1.04 fold enrichment (6-mer frequency, TF over GST control) in the assay with EHF; 1.06 fold enrichment (6-mer frequency, TF over GST control) with ELK3. Also, the binding signal was 1.07 fold enrichment (6-mer frequency, TF over GST control) with ETV5; 1.02 fold enrichment (6-mer frequency, TF over GST control) in the assay with SPIC; 1.08 fold enrichment (6-mer frequency, TF over GST control) in the assay with ELF4; 1.02 fold enrichment (6-mer frequency, TF over GST control) with ELK4; 1.02 fold enrichment (6-mer frequency, TF over GST control) with ETV1; 1.13 fold enrichment (6-mer frequency, TF over GST control) with ERF. Also, the binding signal is 1.14 fold enrichment (6-mer frequency, TF over GST control) in the assay with ETV3L; 1.02 fold enrichment (6-mer frequency, TF over GST control) with ETS2; 1.07 fold enrichment (6-mer frequency, TF over GST control) with SPDEF; 1.01 fold enrichment (6-mer frequency, TF over GST control) with ETV7; 1.05 fold enrichment (6-mer frequency, TF over GST control) with ETV3; 1.11 fold enrichment (6-mer frequency, TF over GST control) with ETV6.
